Source: PubChem BioAssay (NCI)
This is part of a sample that, as a whole, favours compounds with a hit. Of some 83,000 tested, about 20% had one in any assay.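 In brief: 96-well plates, 48 h treatment, single concentration, percent growth endpoint.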 A number with no mark means an inactive call. Activity calls are given as the source filed them.

test system: CAKI-1 renal; experiment: NCI-60 one-dose screen, 48 h (100 = growth as untreated, 0 = no growth, -100 = all killed); settings: 10 µM unless noted
Protocol: Growth inhibition of the CAKI-1 human tumor cell line is measured as a screen for anti-cancer activity. Cells are grown in 96 well plates and exposed to the test compound for 48 hours. Compounds are tested at a single concentration, which is 10^-5 M for most compounds. The reported endpoint is percent growth (GI% or GIPRCNT), where numbers from 0 - 100% represent growth inhibition, and numbers from -100% - 0 represent cell death. For example, a value of 40 represents 60% growth inhibition. A value of 0 means no net growth occurred over the course of the experiment. A value of -40 indicates 40% of cells at the beginning of the experiment died by the end of the experiment. A value of -100 means all cells are dead at the end of the experiment.
NCI-60 Human Tumor Cell Lines Screen was performed using the standard one-dose NCI protocol, which is described in more detail at https://dtp.cancer.gov/discovery_development/nci-60/default.htm.
Compounds with GIPRCNT values below 10 were considered active. Activity score was based on GIPRCNT using the following formula: […]
Score is 0 for GIPRCNT values of 100 or above, 50 for GIPRCNT values of 0, and 100 for GIPRCNT values of -100.

SMILES | growth
N=C(N)c1ccc(-c2ccc(-c3ccc(Cl)cc3)o2)o1 | 54.2%
NS(=O)(=O)c1ccc(N/C=C/C(=O)c2cc3ccccc3oc2=O)cc1 | 80.1%
Nc1n[nH]c2ccc([C@@H]3Nc4cc5[nH]ncc5cc4[C@H]4C5CCC(C5)[C@@H]34)cc12 (stereo not given in full) | 34.5%
Nc1ncnc2c1c(-c1ccc(Oc3ccccc3)cc1)nn2CC1SSCC1O (stereo not given) | 42.5%
C/C(=N\Nc1nc(C)cs1)c1cc2ccccc2o1 | 75.9%
O=C1/C=C/[C@@H](O)[C@@H]2C[C@@H](O)C[C@H]2/C=C/CCC[C@H](CCOCc2ccccc2)O1 | -28.2% (active)
CSCCC(NC(=O)c1ccccc1)C(=O)N/N=C1\S/C(=C/c2ccc(Cl)cc2)C(=O)N1C (stereo not given) | 117%
Cc1c(Cl)cccc1C(=O)Nc1nc2c(s1)CN(C(=O)Nc1cccc(C(F)(F)F)c1)CC2 | 15.9%
N#Cc1c(N2CCOCC2)nc(=S)[nH]c1-c1ccccc1 | 61.4%
O=C1Nc2ccccc2C2c3cccn3-c3ccccc3N12 (stereo not given) | 80.8%
Cc1c(N2CN3C[C@H](C)N4CN(c5c(C)n(C)n(-c6ccccc6)c5=O)CN5C[C@@H](C)N(C2)C3C54)c(=O)n(-c2ccccc2)n1C (stereo not given in full) | 87.5%
CCOC(=O)CSc1nc2sc3c(c2c(=O)n1-c1ccc([N+](=O)[O-])cc1)CCCCC3 | 51.2%
Fc1ccc(CNc2c3ccccc3nc3ccccc23)cc1 | 25.5%
O=C1/C(=C/c2ccccc2)CN(C(=O)c2cccnc2)C/C1=C\c1ccccc1 | 5.87% (active)
CN(C)Cc1ccc(C(=O)Nc2ccc3ncnc(Nc4ccc(Oc5cccc(F)c5)c(Cl)c4)c3c2)cc1 | -42.2% (active)
CC(=O)c1c(Nc2ccc(F)c(F)c2F)[nH]c2c(F)cc(F)cc2c1=O | -10.4% (active)
CCCCSCC(=O)c1ccccc1 | 94.4%
CCOC(=O)n1cc(-c2nonc2-c2cn(C)c3ccccc23)c2ccccc21 | 29.4%
O=C1/C(=C/c2ccc(Br)cc2)COc2ccc(O)c(O)c21 | -36% (active)
CCN(CCO)CC(C)Nc1ccc([N+](=O)[O-])c2sc3ccccc3c(=O)c12 (stereo not given) | -3.3% (active)

SMILES | growth
O=C1OCC2=C1C(c1cccc(F)c1)c1cc3c(cc1N2CCO)OCO3 (stereo not given) | 23.8%
C=NNc1ccccc1 | 84.1%
N#Cc1c(-c2ccccc2)nc2c(c(-c3ccccc3)nn2-c2ccccc2)c1-c1ccc(N2CCOCC2)cc1 | 81.8%
Cc1ccc2[nH]c(=O)c3c(c2c1)OC(N)=C(C#N)C31C(=O)c2cccc3cccc1c23 (stereo not given) | 90.9%
COc1ccc2nc3ccccc3c(NCc3ccc(F)cc3)c2c1 | 7.16% (active)
COc1cc(-c2nc(SCCC(C)C)nc(N3CCOCC3)c2C#N)cc(OC)c1OC | 76.2%
CS(=O)(=O)Nc1cc(-c2ccc3ncnc(Nc4ccc5c(cnn5Cc5cccnc5)c4)c3c2)cnc1Cl | 40.2%
CC1O[C@@H]2C[C@@](O)([C@H]1O)n1c3ccccc3c3c4c(c5c6ccccc6n2c5c31)C(=O)NC4=O (stereo not given in full) | 28%
COc1ccc(/C=C/C(=O)c2ccc(Nc3nc(Nc4ccc(F)cc4)nc(Nc4ccc(Cl)cc4)n3)cc2)cc1 | 86.5%
COc1ccc(C2CC(c3ccc(Nc4nc(Nc5ccc(F)cc5)nc(Nc5ccc(F)cc5)n4)cc3)=NN2C(C)=O)cc1 (stereo not given) | 90.6%
O=C(/C=C/C12c3ccccc3C(c3ccccc31)C1C(=O)NC(=O)C12)c1ccccn1 (stereo not given) | 16.9%
O=S(=O)(c1ccccc1)N1CCCN(c2nc(-c3ccccc3)nc3nc(-c4ccccc4)oc23)CC1 | 91.7%
Cc1ccc(/C=C(\C#N)C(=O)Nc2ncc(Cc3cc(Cl)ccc3Cl)s2)o1 | 23.7%
O=C(O)c1cn(C2CC2)c2cc(N3CCN(C(=O)N/N=C/c4ccccc4)CC3)c(F)cc2c1=O | 93.3%
CCCCC(=O)Nc1ncc(Cc2ccccc2Cl)s1 | 37.8%
C/C(C=O)=C\c1ccc2c(c1)OCO2 | 107%
S=c1ssnc1-c1cccs1 | 92.1%
N#CCC1=NC(c2cccs2)=Nc2ccccc2S1 | 95.6%
CCCCCSB(SCCCCC)c1ccccc1 | 96%
CCCCCCNc1nc(NCCCCCC)c2[nH]c(NCCCCCC)nc2n1 | 74.1%
